Reference: PMC5540273 (PLoS ONE, 2017)

How the values were obtained:
Details in all cases: concentration: 1 μM, replicates: in singlicate; n = 1
[1] = tested on: CDK4-cyclinD3
[2] = tested on: CDK4
[3] = tested on: CDK5
[4] = tested on: CDK7
[5] = tested on: CDK8
[6] = tested on: CDK9
[7] = tested on: CDKL1
[8] = tested on: CDKL2
[9] = tested on: CDKL3
[10] = tested on: CDKL5
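Further: KINOMEscan kinase panel screen.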

| Structure (SMILES) | %Inh [1] [%] | %Inh [2] [%] | %Inh [3] [%] | %Inh [4] [%] | %Inh [5] [%] | %Inh [6] [%] | %Inh [7] [%] | %Inh [8] [%] | %Inh [9] [%] | %Inh [10] [%] |
| --- | --- | --- | --- | --- | --- | --- | --- | --- | --- | --- |
| CCCCCc1nc2c(N)ncnc2n1CCCCC [SKF-97255] | 0 | 13 | 0 | 2 | 8 | 0 | 26 | 0 | 16 | 7 |
| CCn1cnc2c(N)ncnc21 [GW345098] | 0 | 0 | 28 | 20 | 7 | 0 | 25 | 0 | 0 | 0 |
| Cc1nnc(-c2ccc3occ(-c4ccc(C(C)O)cc4)c3c2)o1 (stereo not shown) | 0 | 0 | 1 | 17 | 0 | 8 | 52 | 0 | 0 | 25 |
| O=c1cc(N2CCOCC2)nc2n(Cc3cccc4ccccc34)ccn12 [GSK2333389] | 0 | 0 | 0 | 0 | 13 | 1 | 0 | 4 | 0 | 0 |
